Measurements as given in PubChem BioAssay (Tox21).
Values joined by “and” are separate entries in the source; they are usually repeats but may differ in a detail not shown here. Equal entries are not always repeated. Inconclusive results are not listed. Entries that show only a call come without a potency. Active and inactive are the calls of the source. Unless noted, the call rests on the fitted dose curve.

experiment: qHTS assay to identify small molecule antagonists of the vitamin D receptor (VDR) signaling pathway - cell viability counter screen (AID 743225; active means well fitted cell-killing curve with a large enough effect in the repeat runs); details: VDR-bla HEK293T viability, CellTiter-Glo luminescence, 16 h; series mostly up to 61 µM
Method in brief: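 Parallel cytotoxicity test: VDR-UAS-bla HEK 293T, 3 nM (final) 1-alpha,25-dihydroxyvitamin D3 with test compound, 16 h, 37C. Endpoint is CellTiter-Glo luminescence in the same wells.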
Further: nearly all actives have a fitted effect of over 50% in size.
Potency means the concentration at half of the fitted maximal effect.

Row | Structure (SMILES) | Potency
1 | ClC1=C(Cl)C2(Cl)C3C(Cl)C(Cl)CC3C1(Cl)C2(Cl)Cl (configuration not stated) | 54.8 µM (active) and 49 µM (active)
2 | [Cd+2].[Cl-].[Cl-] | 8.78 µM (active) and 2.45 µM (active)
3 | CCC[CH2][Sn]([CH2]CCC)([CH2]CCC)[O]C(=O)c1ccccc1 | 1.95 µM (active)
4 | CCCN(CCC)c1c([N+](=O)[O-])cc(S(N)(=O)=O)cc1[N+](=O)[O-] | 11.7 µM (active)
5 | O=C(CCl)Nc1ccccc1 | 49 µM (active)
6 | CSCCCN=C=S | inactive
7 | S=C=Nc1cccc2ccccc12 | inactive
8 | CN(C)C1CSSSC1 | inactive
9 | C=CC(=O)OCC(COC(=O)C=C)(COC(=O)C=C)COC(=O)C=C | 6.92 µM (active)
10 | CC(C)[C@H](C(=O)O[C@H](C#N)c1cccc(Oc2ccccc2)c1)c1ccc(Cl)cc1 | inactive
11 | CC(C)[C@H](C(=O)OC(C#N)c1cccc(Oc2ccccc2)c1)c1ccc(OC(F)F)cc1 (some centres not stated) | inactive
12 | CC1CCC(C(C)C)C(OC(=O)c2ccccc2N)C1 (configuration not stated) | 38.4 µM (active)
13 | [Hg+2].[I-].[I-] | 5.49 µM (active)
14 | CC[C@H]1C[C@@H]2C[C@H]3c4[nH]c5ccc(OC)cc5c4CCN(C2)[C@@H]13 | inactive
15 | O=[N+]([O-])c1ccc2ccc3cccc4ccc1c2c34 | inactive

experiment: qHTS assay to identify small molecule agonists of the endoplasmic reticulum stress response signaling pathway - cell viability counter screen (AID 1159517); details: ESRE-bla HeLa viability, CellTiter-Glo luminescence, 5 h; series mostly up to 61 µM
Method in brief: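 After overnight attachment, ESRE-bla HeLa cells were treated with Tox21 library compounds for 5 hr. CellTiter-Glo luminescence, read 30 min post-addition at room temperature, reported viability.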

Row | Structure (SMILES) | Potency
16 | c1ccc2c(c1)[nH]c1cnccc12 | inactive
17 | ClC1=C(Cl)C2(Cl)C3C(Cl)C(Cl)CC3C1(Cl)C2(Cl)Cl (configuration not stated) | 49 µM (active)
18 | Clc1ccc(C(c2ccccc2Cl)C(Cl)(Cl)Cl)cc1 (configuration not stated) | 43.9 µM (active)
19 | Oc1c(Cl)c(Cl)cc(Cl)c1Cl | inactive
20 | CC(=O)C(Cl)(Cl)Cl | inactive
21 | [Cd+2].[Cl-].[Cl-] | inactive
22 | O=C(CCl)C(Cl)Cl | inactive
23 | COC(=O)N(C(=O)N1CO[C@@]2(C(=O)OC)Cc3cc(Cl)ccc3C2=N1)c1ccc(OC(F)(F)F)cc1 | inactive
24 | CCOC(=O)C1(c2ccccc2)CCN(CCC(C#N)(c2ccccc2)c2ccccc2)CC1 | inactive
25 | Nc1ccc(Sc2ccc(N)cc2)cc1 | inactive
26 | CCC[CH2][Sn]([CH2]CCC)([CH2]CCC)[O]C(=O)c1ccccc1 | 4.9 µM (active)
27 | N#C/C=C/C#N | inactive
28 | O=c1oc2ccccc2c(O)c1Cc1c(O)c2ccccc2oc1=O | inactive
29 | CC(=O)/C=C/c1ccc2c(c1)OCO2 | inactive
30 | C[C@]12CC[C@@H]3c4ccc(OC(=O)N(CCCl)CCCl)cc4CC[C@H]3[C@@H]1CC[C@@H]2O | inactive
31 | CCCN(CCC)c1c([N+](=O)[O-])cc(S(N)(=O)=O)cc1[N+](=O)[O-] | 52.2 µM (active)
32 | O=C(CCl)Nc1ccccc1 | inactive
33 | CSCCCN=C=S | 19.5 µM (active)
34 | S=C=Nc1cccc2ccccc12 | 19.3 µM (active)

Row | Structure (SMILES) | Potency
35 | CCCCCCCCc1ccc(O)cc1 | 49.3 µM (active)
36 | CN(C)C1CSSSC1 | inactive
37 | C=CC(=O)OCC(COC(=O)C=C)(COC(=O)C=C)COC(=O)C=C | 12.3 µM (active)
38 | CC(C)[C@H](C(=O)O[C@H](C#N)c1cccc(Oc2ccccc2)c1)c1ccc(Cl)cc1 | inactive
39 | CC(C)[C@H](C(=O)OC(C#N)c1cccc(Oc2ccccc2)c1)c1ccc(OC(F)F)cc1 (some centres not stated) | inactive
40 | CC1CCC(C(C)C)C(OC(=O)c2ccccc2N)C1 (configuration not stated) | 43 µM (active)
41 | O=[N+]([O-])c1c2ccccc2cc2ccccc12 | inactive
42 | [Hg+2].[I-].[I-] | 49 µM (active)
43 | CC(Cc1ccc(C(C)(C)C)cc1)CN1C[C@@H](C)O[C@@H](C)C1 (some centres not stated) | inactive
44 | CCC(C)c1cc([N+](=O)[O-])cc([N+](=O)[O-])c1OC(=O)C=C(C)C (configuration not stated) | inactive
45 | CC(C)Oc1cccc(NC(=O)c2ccccc2C(F)(F)F)c1 | inactive
46 | CC[C@H]1C[C@@H]2C[C@H]3c4[nH]c5ccc(OC)cc5c4CCN(C2)[C@@H]13 | inactive
47 | c1ccc(Nc2ccc3ccccc3c2)cc1 | inactive
48 | BrC(Br)C(Br)(Br)Br | inactive
49 | COc1cccc2c1C(=O)c1c(O)c3c(c(O)c1C2=O)C[C@@](O)(C(=O)CO)CC3OC1CC(N2CCOC(OC)C2)C(O)C(C)O1 (some centres not stated) | 0.952 µM (active)
50 | CC(C)(O)c1cnn2c(-c3ccc(F)c(-c4c(F)cccc4C#N)c3)cnc2n1 | inactive
51 | CC1(C)[C@H](C(=O)O[C@H](C#N)c2cccc(Oc3ccccc3)c2)[C@@H]1/C=C(\Cl)C(F)(F)F | inactive
52 | O=[N+]([O-])c1ccc2ccc3cccc4ccc1c2c34 | inactive
